Experimental data: PubChem BioAssay AID1159580 (chemical genetic matrix, 2015)
Screen size: about 5,500 compounds; about 2,000 (36%) were called active. Roughly 18% stayed inconclusive and do not appear here. Cut-off read from the data, not from the text of the source: active = normalized growth mostly below about 0.91 (no sharp cut-off); inconclusive = no clear call, values can overlap the other calls; inactive = mostly above about 0.92. The list shows a part of the results.

Assay: chemical genetic growth profiling, strain panel (AID 1159580);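 note: tested at 20 µM; growth read once vehicle control cultures reached saturation at 30 °C; 1 = growth at the plate median or of vehicle wells; lower values mean less growth of the strain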
Settings: growth OD

Measured: normalized growth

COC(=O)C(N)CS (configuration not stated)
inactive: S. cerevisiae deletion strains, locus YJR075W, strain HOC1, hits give low values 0.977 | S. cerevisiae deletion strains, locus YKL009W, strain mrt4, hits give low values 1.02 | S. cerevisiae deletion strains, locus YKL068W, hits give low values 0.99 | S. cerevisiae deletion strains, locus YKL085W, strain MDH1 (second series), hits give low values 0.992 | S. cerevisiae deletion strains, locus YKL085W, strain MDH1, hits give low values 0.992 | S. cerevisiae deletion strains, locus YKL160W, strain elf1, hits give low values 1.02 | S. cerevisiae deletion strains, locus YKL190W, strain CNB1, hits give low values 0.998 | S. cerevisiae deletion strains, locus YKR001C, strain vps1, hits give low values 0.924 | S. cerevisiae deletion strains, locus YKR026C, strain gcn3, hits give low values 0.985 | S. cerevisiae deletion strains, locus YKR091W, strain srl3, hits give low values 0.99 | S. cerevisiae deletion strains, locus YLL001W, strain dnm1, hits give low values 0.948 | S. cerevisiae deletion strains, locus YLL026W, hits give low values 0.978 | S. cerevisiae deletion strains, locus YLL041C, strain sdh2, hits give low values 0.985 | S. cerevisiae deletion strains, locus YLR027C, strain aat2, hits give low values 0.988 | S. cerevisiae deletion strains, locus YLR039C, strain RIC1, hits give low values 0.897 | S. cerevisiae deletion strains, locus YLR058C, strain SHM2, hits give low values 0.99 | S. cerevisiae deletion strains, locus YLR102C, strain apc9, hits give low values 0.98 | S. cerevisiae deletion strains, locus YLR113W, strain HOG1, hits give low values 0.972 | S. cerevisiae deletion strains, locus YLR221C, strain rsa3, hits give low values 0.961 | S. cerevisiae deletion strains, locus YLR258W, strain gsy2, hits give low values 1 | S. cerevisiae deletion strains, locus YLR262C, strain YPT6 (second series), hits give low values 0.926 | S. cerevisiae deletion strains, locus YLR262C, strain YPT6, hits give low values 0.943 | S. cerevisiae deletion strains, locus YLR320W, strain mms22, hits give low values 0.92 | S. cerevisiae deletion strains, locus YLR330W, strain CHS5, hits give low values 0.993 | S. cerevisiae deletion strains, locus YLR342W, strain FKS1 (second series), hits give low values 0.938 | S. cerevisiae deletion strains, locus YLR342W, strain FKS1, hits give low values 0.984 | S. cerevisiae deletion strains, locus YLR357W, strain rsc2, hits give low values 0.947 | S. cerevisiae deletion strains, locus YLR370C, strain arc18, hits give low values 0.996 | S. cerevisiae deletion strains, locus YLR371W, strain rom2, hits give low values 0.967 | S. cerevisiae deletion strains, locus YLR384C, strain iki3, hits give low values 0.992 | S. cerevisiae deletion strains, locus YLR418C, strain cdc73, hits give low values 0.888 | S. cerevisiae deletion strains, locus YML016C, strain PPZ1, hits give low values 0.989 | S. cerevisiae deletion strains, locus YML032C, strain rad52, hits give low values 0.962 | S. cerevisiae deletion strains, locus YML120C, strain ndi1, hits give low values 0.949 | S. cerevisiae deletion strains, locus YML124C, strain tub3, hits give low values 0.985 | S. cerevisiae deletion strains, locus YMR058W, strain fet3, hits give low values 0.963 | S. cerevisiae deletion strains, locus YMR078C, strain ctf18, hits give low values 0.968 | S. cerevisiae deletion strains, locus YMR125W, strain sto1, hits give low values 1.01 | S. cerevisiae deletion strains, locus YMR129W, hits give low values 1 | S. cerevisiae deletion strains, locus YMR205C, strain PFK2, hits give low values 0.957 | S. cerevisiae deletion strains, locus YMR223W, strain ubp8, hits give low values 0.965 | S. cerevisiae deletion strains, locus YMR231W, strain pep5, hits give low values 0.981 | S. cerevisiae deletion strains, locus YMR263W, strain SAP30, hits give low values 0.984 | S. cerevisiae deletion strains, locus YMR307W, strain GAS1, hits give low values 1 | S. cerevisiae deletion strains, locus YNL067W, strain RPL9B, hits give low values 0.968 | S. cerevisiae deletion strains, locus YNL071W, strain lat1, hits give low values 0.968 | S. cerevisiae deletion strains, locus YNL128W, strain TEP1, hits give low values 0.983 | S. cerevisiae deletion strains, locus YNL153C, strain GIM3, hits give low values 0.991 | S. cerevisiae deletion strains, locus YNL183C, strain NPR1, hits give low values 1 | S. cerevisiae deletion strains, locus YNL209W, strain ssb2, hits give low values 1.01 | S. cerevisiae deletion strains, locus YNL233W, strain BNI4, hits give low values 0.955 | S. cerevisiae deletion strains, locus YNL248C, strain rpa49, hits give low values 0.984 | S. cerevisiae deletion strains, locus YNL250W, strain rad50, hits give low values 0.98 | S. cerevisiae deletion strains, locus YNL271C, strain bni1, hits give low values 0.98 | S. cerevisiae deletion strains, locus YNL298W, strain CLA4, hits give low values 0.991 | S. cerevisiae deletion strains, locus YNL322C, strain KRE1 (second series), hits give low values 1 | S. cerevisiae deletion strains, locus YNL322C, strain KRE1, hits give low values 1 | S. cerevisiae deletion strains, locus YNR049C, strain mso1, hits give low values 0.986 | S. cerevisiae deletion strains, locus YNR052C, strain pop2, hits give low values 0.973 | S. cerevisiae deletion strains, locus YOL006C, strain TOP1, hits give low values 0.896 | S. cerevisiae deletion strains, locus YOL012C, strain htz1 1.21 | S. cerevisiae deletion strains, locus YOL147C, strain pex11, hits give low values 0.984 | S. cerevisiae deletion strains, locus YOR001W, strain rrp6, hits give low values 0.929 | S. cerevisiae deletion strains, locus YOR061W, strain CKA2, hits give low values 0.989 | S. cerevisiae deletion strains, locus YOR069W, strain VPS5, hits give low values 0.991 | S. cerevisiae deletion strains, locus YOR070C, strain gyp1, hits give low values 0.999 | S. cerevisiae deletion strains, locus YOR080W, strain dia2, hits give low values 0.979 | S. cerevisiae deletion strains, locus YOR083W, strain WHI5, hits give low values 0.988 | S. cerevisiae deletion strains, locus YOR106W, strain vam3, hits give low values 0.949 | S. cerevisiae deletion strains, locus YOR136W, strain idh2, hits give low values 0.978 | S. cerevisiae deletion strains, locus YOR144C, strain elg1, hits give low values 0.979 | S. cerevisiae deletion strains, locus YOR184W, strain ser1, hits give low values 0.911 | S. cerevisiae deletion strains, locus YOR231W, strain MKK1, hits give low values 1 | S. cerevisiae deletion strains, locus YOR265W, strain rbl2, hits give low values 0.992 | S. cerevisiae deletion strains, locus YOR270C, strain vph1, hits give low values 0.805 | S. cerevisiae deletion strains, locus YOR290C, strain snf2, hits give low values 1.02 | S. cerevisiae deletion strains, locus YOR316C, strain cot1, hits give low values 0.987 | S. cerevisiae deletion strains, locus YPL051W, strain arl3, hits give low values 1.01 | S. cerevisiae deletion strains, locus YPL055C, strain LGE1, hits give low values 0.993 | S. cerevisiae deletion strains, locus YPL078C, strain atp4, hits give low values 1.01 | S. cerevisiae deletion strains, locus YPL106C, strain sse1, hits give low values 1.03 | S. cerevisiae deletion strains, locus YPL240C, strain hsp82, hits give low values 0.987 | S. cerevisiae deletion strains, locus YPL241C, strain CIN2, hits give low values 0.996 | S. cerevisiae deletion strains, locus YPL256C, strain CLN2, hits give low values 1.05 | S. cerevisiae deletion strains, locus YPR119W, strain clb2, hits give low values 0.977 | S. cerevisiae deletion strains, locus YPR141C, strain kar3, hits give low values 0.979 | S. cerevisiae deletion strains, locus YPR167C, strain met16, hits give low values 0.98 | S. cerevisiae deletion strains, strain wtn01, hits give low values 0.967 | S. cerevisiae strains, strain wild type, hits give low values 0.983
active: S. cerevisiae deletion strains, locus YLR268W, strain sec22, hits give low values 0.871 | S. cerevisiae deletion strains, locus YNL307C, strain MCK1, hits give low values 0.797 | S. cerevisiae deletion strains, locus YPR163C, strain tif3, hits give low values 0.887
